Experimental findings from publication PMC11006913 are described below.

Positions count from the first letter of the chain named.

What all share (experiment): PBM; 200 nM protein, PBS
Common to all, as to conditions: dsDNA, one strand shown

Assay [1] addresses T1, PAX4 (Homo sapiens, UniProt O43316 9-242, R200K).
T1 sequence: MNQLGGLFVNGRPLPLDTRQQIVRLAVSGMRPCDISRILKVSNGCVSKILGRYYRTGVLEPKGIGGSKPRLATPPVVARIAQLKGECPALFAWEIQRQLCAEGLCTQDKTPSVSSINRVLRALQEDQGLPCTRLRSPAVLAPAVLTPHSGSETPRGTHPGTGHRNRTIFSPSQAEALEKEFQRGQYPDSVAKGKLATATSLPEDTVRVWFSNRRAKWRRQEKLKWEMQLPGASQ

Assay [2] deals with PRRX1 (Homo sapiens, UniProt P54821 80-166, F113S).
Chain of PRRX1 (Homo sapiens, UniProt P54821 80-166, F113S) (P54821 80-166 F113S): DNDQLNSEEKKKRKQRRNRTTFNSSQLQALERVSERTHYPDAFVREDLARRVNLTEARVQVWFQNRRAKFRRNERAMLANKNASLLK
The target of assay [3] is T2, PAX4 (Homo sapiens, UniProt O43316 9-242).
T2 sequence: T1 sequence with K192R

Assay [4] has as its target ALX1 (Homo sapiens, UniProt Q15699 118-204, L144V).
Assay [5] deals with T3, PAX4 (Homo sapiens, UniProt O43316 9-242, R200Q).
T3 sequence: T1 sequence with K192Q

For assay [6], the target named is ALX1 (Homo sapiens, UniProt Q15699 118-204, L144R).
Chain of ALX1 (Homo sapiens, UniProt Q15699 118-204, L144R) (Q15699 118-204 L144R): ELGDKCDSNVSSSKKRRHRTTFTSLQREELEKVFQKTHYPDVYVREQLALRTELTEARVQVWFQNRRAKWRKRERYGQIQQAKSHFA
The target in assay [7] is T4, PAX4 (Homo sapiens, UniProt O43316 9-242, F177V).
T4 sequence: T1 sequence with F169V, K192R

Assay [8] has as its target T5, PAX4 (Homo sapiens, UniProt O43316 9-242, F177Y).
T5 sequence: T1 sequence with F169Y, K192R

Assay [9] concerns the target T6, PAX4 (Homo sapiens, UniProt O43316 9-242, R227W).
T6 sequence: T1 sequence with K192R, R219W

Assay [10] concerns the target ALX1 (Homo sapiens, UniProt Q15699 118-204).
The target in assay [11] is PRRX1 (Homo sapiens, UniProt P54821 80-166).
Chain of PRRX1 (Homo sapiens, UniProt P54821 80-166) (P54821 80-166): as the sequence (P54821 80-166 F113S) above, with S34F counted along it
The target of assay [12] is T7, NKX2-6 (Homo sapiens, UniProt A6NCS4 118-204, R150C).
T7 sequence: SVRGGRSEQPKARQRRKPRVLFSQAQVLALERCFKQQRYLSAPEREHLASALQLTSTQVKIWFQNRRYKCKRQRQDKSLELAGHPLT

The target of assay [13] is T8, NKX2-6 (Homo sapiens, UniProt A6NCS4 118-204).
T8 sequence: T7 sequence with C33R

The target of assay [14] is T9, NKX2-6 (Homo sapiens, UniProt A6NCS4 118-204, F151L).
T9 sequence: T7 sequence with C33R, F34L

The target of the next assay is PITX2 (Homo sapiens, UniProt Q99697 72-157).
Assay [15] deals with HOXB9 (Homo sapiens, UniProt P17482 171-250).
Chain of HOXB9 (Homo sapiens, UniProt P17482 171-250) (P17482 171-250): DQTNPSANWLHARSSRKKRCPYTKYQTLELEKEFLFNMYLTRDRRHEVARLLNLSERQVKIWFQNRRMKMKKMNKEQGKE
Assay [16] deals with HOXB9 (Homo sapiens, UniProt P17482 171-250, R186Q).
Chain of HOXB9 (Homo sapiens, UniProt P17482 171-250, R186Q) (P17482 171-250 R186Q): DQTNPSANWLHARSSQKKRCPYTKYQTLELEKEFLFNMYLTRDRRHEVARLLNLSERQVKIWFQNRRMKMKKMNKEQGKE
Assay [17] deals with NKX3-2 (Homo sapiens, UniProt P78367 192-278, P234S).
Chain of NKX3-2 (Homo sapiens, UniProt P78367 192-278, P234S) (P78367 192-278 P234S): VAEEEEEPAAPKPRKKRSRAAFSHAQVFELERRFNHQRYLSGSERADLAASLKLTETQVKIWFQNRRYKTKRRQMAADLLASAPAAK
The target of assay [18] is NKX3-2 (Homo sapiens, UniProt P78367 192-278).
Chain of NKX3-2 (Homo sapiens, UniProt P78367 192-278) (P78367 192-278): as the sequence (P78367 192-278 P234S) above, with S43P counted along it
Assay [19] concerns the target T10, VENTX (Homo sapiens, UniProt O95231 78-163, R121Q).
T10 sequence: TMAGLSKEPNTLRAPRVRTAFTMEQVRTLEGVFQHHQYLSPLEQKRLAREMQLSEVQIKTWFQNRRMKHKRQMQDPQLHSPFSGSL

For assay [20], the target named is T11, VENTX (Homo sapiens, UniProt O95231 78-163).
T11 sequence: T10 sequence with Q44R

In assay [21] the target is T12, VENTX (Homo sapiens, UniProt O95231 78-163, Y115F).
T12 sequence: T10 sequence with Y38F, Q44R

Chain of ALX1 (Homo sapiens, UniProt Q15699 118-204, L144V) (Q15699 118-204 L144V): as the sequence (Q15699 118-204 L144R) above, with R27V counted along it
Chain of ALX1 (Homo sapiens, UniProt Q15699 118-204) (Q15699 118-204): as the sequence (Q15699 118-204 L144R) above, with R27L counted along it

On to GCCGCAGC, for which the binding signal in the assay with PAX4 [1] is 9.27 upbm affinity estimate (log intensity, higher = more binding, comparable within an allelic series); with PRRX1 [2] it was 9.25 upbm affinity estimate (log intensity, higher = more binding, comparable within an allelic series); with PAX4 [3], 9.2 upbm affinity estimate (log intensity, higher = more binding, comparable within an allelic series); with ALX1 [4] it was 6.7 upbm affinity estimate (log intensity, higher = more binding, comparable within an allelic series); with PAX4 [5], 9.23 upbm affinity estimate (log intensity, higher = more binding, comparable within an allelic series); in the assay with ALX1 [6] it was 6.73 upbm affinity estimate (log intensity, higher = more binding, comparable within an allelic series). The binding signal with PAX4 [7] was 9.18 upbm affinity estimate (log intensity, higher = more binding, comparable within an allelic series); with PAX4 [8] it was 9.21 upbm affinity estimate (log intensity, higher = more binding, comparable within an allelic series); with PAX4 [9], 9.18 upbm affinity estimate (log intensity, higher = more binding, comparable within an allelic series); with ALX1 [10], 6.7 upbm affinity estimate (log intensity, higher = more binding, comparable within an allelic series); with PRRX1 [11] it was 9.47 upbm affinity estimate (log intensity, higher = more binding, comparable within an allelic series).
Regarding ACGCATTA, the binding signal with PAX4 [1] was 11.6 upbm affinity estimate (log intensity, higher = more binding, comparable within an allelic series); with PAX4 [9], 10.9 upbm affinity estimate (log intensity, higher = more binding, comparable within an allelic series).
In the case of CCCTTCCG, the binding signal is 9.35 upbm affinity estimate (log intensity, higher = more binding, comparable within an allelic series) in the assay with PRRX1 [2] and 9.49 upbm affinity estimate (log intensity, higher = more binding, comparable within an allelic series) in the assay with PRRX1 [11].
With GCCAGGGC, the binding signal with NKX2-6 [12] is 9.13 upbm affinity estimate (log intensity, higher = more binding, comparable within an allelic series).
For the sequence CCCCCTGA, the binding signal with ALX1 [4] is 6.45 upbm affinity estimate (log intensity, higher = more binding, comparable within an allelic series); in the assay with ALX1 [6], 6.47 upbm affinity estimate (log intensity, higher = more binding, comparable within an allelic series); with ALX1 [10], 6.49 upbm affinity estimate (log intensity, higher = more binding, comparable within an allelic series).
Consider CCCCCTGC, for which the binding signal in the assay with NKX2-6 [13] is 8.96 upbm affinity estimate (log intensity, higher = more binding, comparable within an allelic series); in the assay with NKX2-6 [14], 8.92 upbm affinity estimate (log intensity, higher = more binding, comparable within an allelic series).
CGGGCACG: the binding signal with PITX2 was 8.22 upbm affinity estimate (log intensity, higher = more binding, comparable within an allelic series).
As to CCGAGTCC, the binding signal is 9.18 upbm affinity estimate (log intensity, higher = more binding, comparable within an allelic series) in the assay with PRRX1 [2] and 9.67 upbm affinity estimate (log intensity, higher = more binding, comparable within an allelic series) with PRRX1 [11].
For GCCAACCC, the binding signal was 9.36 upbm affinity estimate (log intensity, higher = more binding, comparable within an allelic series) with PRRX1 [2] and 9.21 upbm affinity estimate (log intensity, higher = more binding, comparable within an allelic series) with PRRX1 [11].
Take CCGAATTA: the binding signal with HOXB9 [15] is 10.1 upbm affinity estimate (log intensity, higher = more binding, comparable within an allelic series); with HOXB9 [16], 10 upbm affinity estimate (log intensity, higher = more binding, comparable within an allelic series).
Regarding CGCCTGCC, the binding signal with NKX2-6 [12] was 9.32 upbm affinity estimate (log intensity, higher = more binding, comparable within an allelic series); with NKX2-6 [13], 9.1 upbm affinity estimate (log intensity, higher = more binding, comparable within an allelic series); with NKX2-6 [14], 9.19 upbm affinity estimate (log intensity, higher = more binding, comparable within an allelic series).
For CGGCCCCA, in the assay with NKX2-6 [12], the binding signal was 9.36 upbm affinity estimate (log intensity, higher = more binding, comparable within an allelic series).
With CTGGCGCA, the binding signal is 6.29 upbm affinity estimate (log intensity, higher = more binding, comparable within an allelic series) in the assay with ALX1 [4]; 6.21 upbm affinity estimate (log intensity, higher = more binding, comparable within an allelic series) with ALX1 [6]; 6.24 upbm affinity estimate (log intensity, higher = more binding, comparable within an allelic series) with ALX1 [10].
Regarding CGGCCCCC, the binding signal with ALX1 [4] was 6.51 upbm affinity estimate (log intensity, higher = more binding, comparable within an allelic series); in the assay with PITX2 it was 7.78 upbm affinity estimate (log intensity, higher = more binding, comparable within an allelic series); with ALX1 [6], 6.5 upbm affinity estimate (log intensity, higher = more binding, comparable within an allelic series); with NKX3-2 [17], 10.4 upbm affinity estimate (log intensity, higher = more binding, comparable within an allelic series); with ALX1 [10], 6.49 upbm affinity estimate (log intensity, higher = more binding, comparable within an allelic series); with NKX3-2 [18], 10.4 upbm affinity estimate (log intensity, higher = more binding, comparable within an allelic series).
With AGGGGGCG, in the assay with PITX2, the binding signal was 8.12 upbm affinity estimate (log intensity, higher = more binding, comparable within an allelic series).
On to CCCCGTAC, for which the binding signal is 8.03 upbm affinity estimate (log intensity, higher = more binding, comparable within an allelic series) with VENTX [19]; 8.06 upbm affinity estimate (log intensity, higher = more binding, comparable within an allelic series) with VENTX [20]; 8.02 upbm affinity estimate (log intensity, higher = more binding, comparable within an allelic series) in the assay with VENTX [21].
For AAATTGAT, the binding signal with VENTX [19] was 10.3 upbm affinity estimate (log intensity, higher = more binding, comparable within an allelic series); with VENTX [20], 10.7 upbm affinity estimate (log intensity, higher = more binding, comparable within an allelic series); with VENTX [21], 9.99 upbm affinity estimate (log intensity, higher = more binding, comparable within an allelic series).
AAATATCT: the binding signal in the assay with VENTX [19] is 9.87 upbm affinity estimate (log intensity, higher = more binding, comparable within an allelic series); with VENTX [20], 10 upbm affinity estimate (log intensity, higher = more binding, comparable within an allelic series); in the assay with VENTX [21], 9.74 upbm affinity estimate (log intensity, higher = more binding, comparable within an allelic series).
Turning to GCTAAATA, the binding signal is 10.1 upbm affinity estimate (log intensity, higher = more binding, comparable within an allelic series) with VENTX [19]; 10.6 upbm affinity estimate (log intensity, higher = more binding, comparable within an allelic series) in the assay with VENTX [20]; 10 upbm affinity estimate (log intensity, higher = more binding, comparable within an allelic series) with VENTX [21].
